Test results as given in PubChem BioAssay AID1619 (SRMLSC, 2009).
Hit rate of the full screen: of about 220,000 compounds, about 830 (0.38%) were called active.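 The calls were made as follows: active = compound inhibiting the enzyme by more than half at any dose during confirmatory dose-response retesting; inconclusive = strong single-dose inhibitors picked by rank but not retested; inactive = the rest.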 The list is a sample of the results. Entries with a potency or affinity are not part of this list.

Molecular target: Leucine aminopeptidase (Plasmodium falciparum (isolate 3D7)) (UniProt Q8IL11)
Assay: P. falciparum M17LAP inhibitors, primary screen, biochemical, fluorogenic H-Leu-NHMec substrate, 1536-well (AID 1619);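 also: plate controls were full reaction with DMSO carrier for no effect and no enzyme background for full effect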
Details: recombinant M17LAP, H-Leu-NHMec fluorogenic kinetic assay; at 30 µM; active compounds read high

Chain of Leucine aminopeptidase (Plasmodium falciparum (isolate 3D7)) (Q8IL11 whole entry, looked up): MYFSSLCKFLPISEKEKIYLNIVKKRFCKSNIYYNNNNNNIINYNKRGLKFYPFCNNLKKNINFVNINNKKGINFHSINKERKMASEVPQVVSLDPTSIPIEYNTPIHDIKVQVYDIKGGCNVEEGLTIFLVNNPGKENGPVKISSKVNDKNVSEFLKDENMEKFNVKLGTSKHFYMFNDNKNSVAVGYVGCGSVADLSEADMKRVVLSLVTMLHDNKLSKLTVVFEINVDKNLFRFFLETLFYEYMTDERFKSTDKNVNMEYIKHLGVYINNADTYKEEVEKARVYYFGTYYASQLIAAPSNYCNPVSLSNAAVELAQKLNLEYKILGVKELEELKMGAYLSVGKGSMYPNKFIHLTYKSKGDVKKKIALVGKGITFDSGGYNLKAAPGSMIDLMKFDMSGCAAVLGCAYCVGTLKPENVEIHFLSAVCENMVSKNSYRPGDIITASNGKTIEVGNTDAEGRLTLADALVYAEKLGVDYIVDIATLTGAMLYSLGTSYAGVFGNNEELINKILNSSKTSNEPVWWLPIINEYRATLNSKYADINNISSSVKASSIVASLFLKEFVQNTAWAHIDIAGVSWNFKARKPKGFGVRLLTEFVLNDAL

inhibition, inactive:
O=C(NNC(=O)C1CC2CCC1C2)c1ccccc1 (configuration not stated) 17.8%, O=C(NNC(=S)NC1CCCCC1)c1sc2ccccc2c1Cl 13.2%, CC(C)(C)c1ccc(/C=C2\Oc3cc(OC(=O)N4CCOCC4)ccc3C2=O)cc1 -5.21%, CCCC(C)NS(=O)(=O)c1ccc(OC)c(C)c1 (configuration not stated) 1.13%, Cn1c(-c2ccc3ccccc3n2)nc2cnccc21 9.33%, CCCNC(=O)C(=O)NCc1ccccn1 -4.32%, Cc1ccc(NC(=O)NC(=O)CN2C(=O)NC3(CCCCCCC3)C2=O)c(C)c1 3.61%, COc1ccccc1NC(=O)CN1C(=O)NC2(CCCCCCC2)C1=O -0.01%, Cc1ccc(NC(=O)CN2C(=O)NC3(CCC(C)CC3)C2=O)c(Cl)c1 (configuration not stated) 21%, Cc1cc(NC(=O)CN2C(=O)NC3(CCCCCC3)C2=O)no1 -1.33%, Cc1cc(NC(=O)CN2C(=O)NC3(CCCCC3)C2=O)no1 -14.1%, O=C(CN1C(=O)NC2(CCCCC2)C1=O)Nc1ccccc1Cl 30.3%, CCCNC(=O)c1cccc(NC(=O)C(C)C)c1 -3.07%, O=C(NC1CCCc2ccccc21)c1cccc(S(=O)(=O)N2CCOCC2)c1 (configuration not stated) 2.84%, Cc1ccc(OCC(=O)Nc2sc3c(c2C#N)CCC3)cc1 4.24%, CCc1onc(C)c1C(=O)Nc1cc(C)ccc1OC 7.34%, COc1ccc2c(c1)SCC/C2=C\CN1C(=O)CCC1=O -6.21%, Cn1c(NCCc2ccccc2)cc(=O)n(C)c1=O 1.23%, COc1ccc(NC(=O)CSc2n[nH]c(N)n2)c([N+](=O)[O-])c1 56.1%, COc1ccc(NC(=O)CSc2nnc(N)s2)c([N+](=O)[O-])c1 8.5%, CCN(CC)C(=O)CSc1nc2ccc(NC(=O)CSc3nnc(N)s3)cc2s1 19.7%, CCc1nc(SCC(=O)Nc2ccc(OC)cc2[N+](=O)[O-])n[nH]1 11.8%, Cc1ccc(NC(=O)CSc2nnc(N)s2)c([N+](=O)[O-])c1 26.8%, CCN(CC)S(=O)(=O)c1cccc(NC(=O)CSc2nnc(N)s2)c1 2.68%, CCCCOC(=O)C(C#N)c1nc2ccccc2nc1N1CCN(Cc2ccc3c(c2)OCO3)CC1 (configuration not stated) -4.21%, C/C(=N\NC(=O)c1ccc(CN2CCOCC2)cc1)c1ccc(NC(=O)c2ccccc2)cc1 4.99%, COc1ccc(C2CC(c3ccccc3)=NN2C(=O)COC(=O)CNC(=O)c2ccccc2)cc1 (configuration not stated) -5.9%, CCCCC(CC)C(=O)Nc1ccccc1C#N (configuration not stated) 2.15%, CCOC(=O)C1CCCCN1Cc1cn[nH]c1-c1ccc(F)cc1F (configuration not stated) 0.93%, CCOC(=O)NC1(Nc2cccc(Cl)c2)Oc2ccccc2O1 13.3%, Cc1[nH]n(C(C)(C)C)c(=O)c1Sc1ccc(Cl)cc1 -0.55%, Cc1[nH]n(-c2ccccc2)c(=O)c1-c1ccc(Cl)cc1 14.5%, O=C(CC1Oc2ccccc2NC1=O)NCc1ccccc1 (configuration not stated) 2.31%, CC(=O)NCCc1nc2ccccc2n1CCOc1ccccc1C -3.06%, COCc1cc(=O)n2[nH]c(-c3cccc(Br)c3)cc2n1 6.67%, O=C(O)c1cccc(NC(=S)N/N=C/c2ccccn2)c1 26.1%, O=C(O)c1cccc(NC(=S)N/N=C/c2cccc(O)c2)c1 56.3%, COc1cc(/C=N/NC(=S)Nc2cccc(C(=O)O)c2)ccc1O 56.1%, Cc1cccc(NC(=S)N/N=C/c2c[nH]c3ccccc23)c1 7.36%, COc1ccc(/C=N/NC(=S)Nc2cccc(C(=O)O)c2)cc1OC 38.7%, COc1cc(/C=N/NC(=S)Nc2cccc(C(=O)O)c2)cc(OC)c1OC 41%, CCCCCCCCC(=O)N/N=C(\C)c1ccc(O)cc1O 0.48%, Cc1ccccc1OCCn1cc(/C(N)=N/O)c2ccccc21 3.74%, CCO[C@@H]1OC(C(=O)N2CCOCC2)=C[C@H](c2coc3ccccc3c2=O)[C@H]1CCCO -0.63%, CC(=O)c1ccc(NC(=O)c2ccc(S(=O)(=O)c3ccccc3)cc2)cc1 -3.53%, O=C(CC(Nc1ccc(F)cc1)c1ccccc1)c1ccccc1 (configuration not stated) -9.06%, O=C(CN(Cc1ccccc1)C(=O)c1ccco1)NCc1ccc(F)cc1 4.59%, O=C(CSc1nc(O)cc(=O)[nH]1)N1c2ccccc2Sc2ccccc21 39.5%, Cc1nc(SCC(=O)N2c3ccccc3Sc3ccccc32)n[nH]1 17.3%, N#Cc1c(-c2ccccc2)nc(-c2ccccc2)[nH]c1=O 5.14%, O=C(CSc1nc(-c2ccc(Cl)cc2)[nH]c(=O)n1)Nc1cccc(Cl)c1 -10.8%, O=C(CSc1ccc(Cl)cc1)Nc1cccc(-c2nnc(-c3ccco3)o2)c1 6.07%, COCc1cc(C)nc(SCC(=O)Nc2cccc(C)c2C)c1C#N 6.16%, N#Cc1c(N)nc(-c2ccccc2)nc1-c1ccccc1 -4.62%, Cc1cccc(NC(=O)CSc2nnc(-c3ccccc3)n2N)c1C 1.89%, O=C(CCn1c(=O)oc2ccccc21)NC1=NCCS1 4.21%, C(=C\c1ccccc1)/C=N/N1CCN(Cc2ccccc2)CC1 3.39%, O=c1c2sccc2nc(SCc2cc(=O)n3ccccc3n2)n1Cc1ccccn1 18%, O=C(CSc1ccc(Cl)cc1)Nn1cnnc1 8.97%, N#CCCN1CCN(S(=O)(=O)c2ccc(S(=O)(=O)NC3CCCC3)cc2)CC1 5.82%, O=C(Cn1nc2n(c1=O)-c1ccccc1SC2)N/N=C/c1cccnc1 3.98%, COc1ccc(CN2C(=O)c3ccccc3C2=O)cc1C(=O)OC(C)C(=O)NC(N)=O (configuration not stated) -1.41%
